Screening results (PubChem BioAssay)
T cruzi growth-1: T. cruzi intracellular proliferation inhibitors, primary screen, cell-based, beta-gal Tulahuen parasites, NIH3T3 host, luminescence; inhibition, % at 8.34 µM; actives 5.9% (n = 77,000); T. cruzi beta-gal in NIH3T3, GalScreen luminescence, 90 h;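 active = mean inhibition above about 93%, with at least 55% of replicates each passing it, limit read from the data, passing the limit was not always enough; inconclusive = only one of those two conditions holds; inactive = neither condition holds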
Pf Dd2 inh: P. falciparum Dd2 growth inhibitors, primary screen, SYBR Green fluorescence, single dose replicates; 72 h; stronger effect = lower value; activity change, % at 10 µM; actives 2.3% (n = 94,000); in the data active = activity change below about -80%; inconclusive = no clear call, values can overlap the other calls
C diff HTS: C. difficile growth inhibitors, primary screen, HTS; Clostridium difficile clinical isolate growth, OD600, 24 h; stronger effect = lower value; growth activity, negative = inhibition, % at 16 µg/mL (by protocol); actives 0.25% (n = 86,000); AID 1259249, 2017;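 active = mean growth activity at or below -80% and every replicate also at or below -80%; inconclusive = mean at or below -80% but some replicate above -80%; inactive = mean growth activity above -80%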;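 note: 0% = DMSO wells and -100% = levofloxacin 16 µg/mL wells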
T cruzi growth-2: T. cruzi intracellular proliferation inhibitors, confirmation, cell-based, NIH3T3 host, beta-gal parasite, luminescence, cherry-pick; inhibition, % at 8.35 µM; AID 651739, 2012; T. cruzi beta-gal in NIH3T3, GalScreen luminescence, 90 h; actives 72% (n = 5,600); shares compounds with T cruzi growth-1;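 active = mean replicate inhibition above about 95% and at least 55% of replicates individually reaching it, limit read from the data; inconclusive = only one of the two criteria is met; inactive = neither criterion is met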
T cruzi growth-3: inhibitors of intracellular T. cruzi replication, confirmation, NIH3T3 host cells, beta-gal parasites, cherry-pick, set 2; shares compounds with T cruzi growth-1; T. cruzi beta-gal in NIH3T3, GalScreen luminescence, 90 h; inhibition, % at 2.09 µM; actives 21% (n = 5,600);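 active = mean inhibition above about 95%, with at least 55% of replicates also reaching it, limit read from the data; inconclusive = meets just one of the two conditions; inactive = meets neither condition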;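 note: plate controls were neutral control median for no effect and positive control median for full effect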
NIH3T3 tox: cytotoxicity in mouse NIH/3T3 fibroblasts, confirmation, cytotoxicity control for T. cruzi proliferation inhibitor project, cell-based, cherry-pick, single point; shares compounds with T cruzi growth-1; NIH/3T3 viability, CellTiter-Glo ATP luminescence, 90 h; cytotoxicity (signal decrease), % at 8.35 µM; actives 14% (n = 5,600); AID 651742, 2012;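 active = mean signal decrease across replicates above about 35% based on untreated-well scatter, with enough replicates individually passing, limit read from the data; inconclusive = no rule stated though some were filed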;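 note: 0% = median of neutral control wells and 100% = median of positive control wells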
NIH3T3 tox 2: NIH/3T3 fibroblast cytotoxicity, confirmation, cytotoxicity control, cell-based, cherry-pick, single point, set 2. shares compounds with T cruzi growth-1. actives 56% (n = 5,600). inhibition, % at 24.9 µM. NIH/3T3 viability, CellTiter-Glo ATP luminescence, 90 h;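 active = mean loss of cell viability signal at or above a set limit, and enough replicates individually reaching it; inconclusive = meets only the mean limit or only the replicate share; inactive = meets neither condition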;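 note: 0% = median of neutral control wells and 100% = median of positive control wells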
Numbers without * were called inactive; ? = inconclusive; · = not tested or not shown; ! = not confirmed by another sample. The list is not random: actives were taken first. Their share in the collection is about 6.8%.

SMILES	T cruzi growth-1	Pf Dd2 inh	C diff HTS	T cruzi growth-2	T cruzi growth-3	NIH3T3 tox	NIH3T3 tox 2
C[C@@H]1CN([C@H](C)CO)S(=O)(=O)c2ccc(C3=CCCCC3)cc2O[C@@H]1CN(C)C(=O)C1CC1	37	20	-3	·	·	·	·
C[C@@H]1CCCCO[C@H](CN(C)C(=O)c2ccccc2)[C@H](C)CN([C@@H](C)CO)C(=O)c2cc(NS(=O)(=O)c3ccc(Cl)cc3)ccc2O1	67	-13	-3	·	·	·	·
Cc1noc(C)c1NC(=O)N(C)C[C@@H]1Oc2ccc(N(C)C)cc2CC(=O)N([C@@H](C)CO)C[C@@H]1C	-15	40	-1	·	·	·	·
C[C@@H]1CN([C@H](C)CO)S(=O)(=O)c2ccc(-c3ccc(F)cc3)cc2O[C@H]1CN(C)C(=O)C1CCCCC1	53	-73	12	·	·	·	·
C[C@@H]1CCCCO[C@H](CN(C)S(=O)(=O)c2cccs2)[C@H](C)CN([C@@H](C)CO)C(=O)c2cc(NS(=O)(=O)c3ccccc3)ccc2O1	89	-54	-5	·	·	·	·
COc1ccc2c3c(n(C)c2c1)[C@@H](CO)N(Cc1ccccc1OC)CC31CN(CC2CC2)C1	·	-35	7	·	·	·	·
CO[C@@H](CN(C)C(=O)Nc1ccc(Cl)cc1)[C@@H](C)CN(Cc1ccccc1Cl)[C@H](C)CO	111*	-46	·	106*	64	28	31*
COc1cccc(-c2ccc3c(c2)[C@@H]2[C@@H](CCN2S(=O)(=O)c2ccc(F)cc2)[C@@H](CO)N3C)c1	80	-20	-18	·	·	·	·
Cc1ccc(S(=O)(=O)N(C)C[C@H]2Oc3cc(-c4cccc(F)c4)ccc3S(=O)(=O)N([C@@H](C)CO)C[C@H]2C)cc1	119*	6	5	103*	?	-16	49*
C[C@H]1CN([C@@H](C)CO)C(=O)c2cc(C#CC3(O)CCCC3)cnc2O[C@@H]1CN(C)C(=O)C1CCC1	81	12	-3	·	·	·	·
CC(=O)N(C)C[C@@H]1Oc2cc(-c3cccnc3)ccc2S(=O)(=O)N([C@H](C)CO)C[C@@H]1C	-120	24	·	·	·	·	·
CCNC(=O)Nc1ccc2c(c1)C(=O)N(C)[C@@H]1CC[C@H](CC(=O)NCc3ccc(F)cc3)O[C@H]1CO2	12	12	-4	·	·	·	·
Cc1noc(C)c1NC(=O)N(C)C[C@H]1Oc2ccc(NC(=O)c3ccncc3)cc2C(=O)N([C@@H](C)CO)C[C@@H]1C	69	10	-1	·	·	·	·
O=S(=O)(c1ccccc1)N1CCCCN2[C@H](CO)[C@H](c3ccc(C#Cc4cccnc4)cc3)[C@@H]2C1	102*	-63	4	107*	68	8	35*
COc1ccccc1-c1ccc2c(c1)O[C@@H](CN(C)C(=O)c1ccncc1)[C@H](C)CN([C@@H](C)CO)S2(=O)=O	62	-8	1	·	·	·	·
Cc1noc(C)c1NC(=O)Nc1ccc2c(c1)C(=O)N([C@@H](C)CO)C[C@H](C)[C@H](CN(C)Cc1ccccc1)O2	4	26	-1	·	·	·	·
C[C@@H]1CCCCO[C@@H](CN(C)C(=O)C2CCCCC2)[C@H](C)CN([C@@H](C)CO)C(=O)c2cc(NS(=O)(=O)c3ccc(F)cc3)ccc2O1	69	19	11	·	·	·	·
C[C@H]1CN([C@@H](C)CO)S(=O)(=O)c2ccc(-c3cccc(C#N)c3)cc2O[C@@H]1CN(C)C(=O)Nc1ccccc1F	?	-56	1	88	81	34	61*
CO[C@H]1CN(C)C(=O)c2ccc(NC(=O)Cc3ccccc3)cc2OC[C@@H](C)NC[C@@H]1C	22	-38	·	·	·	·	·
C[C@@H]1CN([C@@H](C)CO)C(=O)c2cc(NC(=O)c3ccccc3)ccc2O[C@@H](C)CCCCO[C@@H]1CN(C)Cc1ccccc1	90	-66	1	·	·	·	·
Cc1cccc(S(=O)(=O)N2C[C@H](O)COC[C@@H]3O[C@@H](CC(=O)NCc4ccc5c(c4)OCO5)CC[C@H]32)c1	25	-34	·	·	·	·	·
C[C@@H]1CN([C@@H](C)CO)C(=O)c2cc(NC(=O)Nc3ccccc3)ccc2O[C@@H](C)CCCCO[C@H]1CN(C)Cc1ccccc1	·	-67	·	·	·	·	·
C[C@@H]1CN([C@H](C)CO)C(=O)c2cc(C#Cc3ccccc3)cnc2O[C@H]1CN(C)S(=O)(=O)c1ccccc1F	?	-55	-2	105*	70	24	46*
C[C@@H]1CN([C@@H](C)CO)C(=O)c2cc(-c3cncnc3)cnc2O[C@H]1CN(C)C(=O)Nc1ccc2c(c1)OCO2	98*	49	-4	46	18	11	13
O=C(C1CCC1)N1CCCCN2[C@H](CO)[C@@H](c3ccc(-c4ccncc4)cc3)[C@H]2C1	98*	26	4	100*	16	-7	5
SMILES	T cruzi growth-1	Pf Dd2 inh	C diff HTS	T cruzi growth-2	T cruzi growth-3	NIH3T3 tox	NIH3T3 tox 2
C[C@@H]1CCCCO[C@@H](CN(C)C(=O)CCCN(C)C)[C@@H](C)CN([C@H](C)CO)C(=O)c2cc(N(C)C)ccc2O1	108*!	14	-1	55	1	8	9
CCCC#Cc1ccc([C@H]2[C@H](C#N)N(C(=O)C3CCC3)[C@H]2CO)cc1	87	-32	2	·	·	·	·
CC(C)C#Cc1ccc2c(c1)O[C@H](CN(C)Cc1ccccn1)[C@@H](C)CN([C@@H](C)CO)S2(=O)=O	?	-60	21	107*	79	0	78*
C[C@H](CO)N1C[C@H](C)[C@H](CN(C)Cc2ccc(C(=O)O)cc2)Oc2c(NC(=O)c3cnccn3)cccc2C1=O	1	2	1	·	·	·	·
O=C(Nc1ccc(-c2ccccc2)cc1)[C@H]1[C@H](CO)[C@H]2Cn3c(cccc3=O)[C@H]2N1CC1CCCCC1	?	-18	17	85	110*	20	107*
C[C@@H](NC(=O)C[C@@H]1C[C@@H]2c3cc(NS(C)(=O)=O)ccc3O[C@@H]2[C@H](CO)O1)c1ccccc1	·	-1	0	·	·	·	·
CCNC(=O)C[C@H]1CC[C@@H]2[C@@H](COc3ccc(NC(=O)c4ccccc4Cl)cc3C(=O)N2C)O1	91	-18	-1	·	·	·	·
